For five compounds, activation results are on record in PubChem BioAssay AID2435 (The Scripps Research Institute Molecular Screening Center, 2010).

The structures appear in SMILES notation. In all, about 320,000 compounds went through this assay and about 1,000 (0.31%) were called active.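 The calls were made as follows: active = activation above the mean of all tested compounds plus 3 SD, cutoff set per screening run (cut at about 20% in these data); inactive = the rest.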 The sample as a whole holds a higher share of actives than the screen did.

Oxytocin receptor (Homo sapiens), sequence (P30559 whole entry, looked up): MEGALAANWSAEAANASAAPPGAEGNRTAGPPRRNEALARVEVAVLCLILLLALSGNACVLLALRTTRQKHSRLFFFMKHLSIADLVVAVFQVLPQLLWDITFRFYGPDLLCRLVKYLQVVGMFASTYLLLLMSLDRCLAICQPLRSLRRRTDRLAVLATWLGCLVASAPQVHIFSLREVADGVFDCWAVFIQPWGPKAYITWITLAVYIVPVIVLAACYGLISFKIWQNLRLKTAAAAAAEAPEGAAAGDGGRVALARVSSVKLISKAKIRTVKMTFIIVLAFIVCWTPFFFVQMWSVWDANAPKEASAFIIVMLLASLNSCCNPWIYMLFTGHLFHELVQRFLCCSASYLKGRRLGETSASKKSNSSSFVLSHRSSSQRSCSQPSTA

The assay addresses Oxytocin receptor (Homo sapiens) (UniProt P30559). The assay can be described thus: oxytocin receptor activation by calcium flux – fluorescence, CHO-OTR cells, Fluo-8 calcium, primary screen (AID 2435).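 Also: peak over basal fluorescence ratio from a 100 s FLIPR kinetic read.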 The settings on record: Fluo-8 calcium fluorescence, at 3 µM, stronger effect = higher value. In general terms: Calcium assays in cells follow changes in intracellular calcium, usually with a dye or a luminescent sensor.
For `CC(Cc1ccccc1)NC=O` (stereo not given), the activation is -0.34% (inactive).

As to `O=C(Cc1ccc(Cl)cc1)NCCN1CCN(C(=O)Cc2ccc(Cl)cc2)CC1`, the activation was 1.31% (inactive).

Turning to `CC(Cc1ccccc1)NCCC(c1ccccc1)c1ccccc1` (stereo not given), the activation was 23.9% (active).

Turning to `CC(=O)NC(=O)NC(C)Cc1ccccc1` (stereo not given), the activation is -0.72% (inactive).

For `O=C(c1cc2nc(-c3ccccc3)cc(-c3ccccc3)n2n1)N1CCC2(CC1)OCCO2`, the activation was -2.27% (inactive).
